Outcome and AC50 data for 16 molecules are collected here from PubChem BioAssay (EPA / NIEHS).

Records with an inconclusive call do not appear. Activity calls are given as the source filed them. Rule for the calls, unless noted: active = hit-call score of the fitted dose curve at least 0.9, where 1 is the maximum; inactive = score below 0.9.

As usually defined, the AC50 is the concentration giving half of the maximal activity seen.

The nature of assay [1]: CCTE_Deisenroth_5AR_NBTE_donor: CCTE's 5alpha-reductase NanoBRET Target Engagement Assay […], Deisenroth Lab (AID 2284319). The settings on record: actives raise or lower the signal. The essentials: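 In this secondary endpoint, donor luminescence from SRD5A2-NanoLuc in transfected HEK293T flags artifacts. Test chemical (10 nM - 29.9 uM) is present five hours, tracer the last two; mock-tracer wells run plate-matched; data fitted bidirectionally against DMSO.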
Background: BRET reads energy transfer from a luciferase to a nearby fluorophore.

Assay [2] is described as follows: CCTE_Deisenroth_5AR_NBTE_acceptor: CCTE's 5alpha-reductase NanoBRET Target Engagement Assay - Autofluorescence Screen, Deisenroth Lab (AID 2284321).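 Note: compound fluorescence in the acceptor channel under 460 nm excitation flags autofluorescence artifacts.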 Conditions: actives raise or lower the signal. A digest of the protocol:
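Using three independent plate-reader runs, nominal 100 uM chemicals were checked for intrinsic fluorescence (ex 460 nm). DMSO defined the baseline for bidirectional fitting.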

The subject of assay [3] is SRD5A2 (gene 6716). As to the kind of experiment: CCTE_Deisenroth_5AR_NBTE_ratio: CCTE's 5alpha-reductase NanoBRET Target Engagement Assay - Ratio, Deisenroth Lab (AID 2284322). The settings on record: actives raise or lower the signal. A digest of the protocol: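 HEK293T cells transiently expressing an SRD5A2-NanoLuc fusion (20 h post-transfection) were exposed to test chemical (10 nM - 29.9 uM, 8 points) for 3 h, then testosterone tracer for a further 2 h. Acceptor/donor BRET ratio was fitted bidirectionally against DMSO baseline.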

Assay [4] in a line: CCTE_Mundy_HCI_iCellGluta_NOG_NeuriteLength: CCTE's Neurite Outgrowth Assay in iCellGluta cells for Neurite Length, Mundy Lab (AID 2284318; active = hit-call score of the fitted dose curve at least 0.9, where 1 is the maximum). The essentials: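 Automated high-content imaging of betaIII-tubulin (Alexa Fluor-488) and Hoechst-stained cells gave neurite length, normalized to the DMSO baseline.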
A short description of assay [5]: VALA_TUBIPS_Antagonist_TubuleLength: VALA Sciences human iPS-derived Endothelial Tubule Formation (TUBIPS) Antagonist Assay (AID 2284313; active = hit-call score of the fitted dose curve at least 0.9, where 1 is the maximum). The protocol:
VALA_TUBIPS_Agonist is a cell-based, multiplexed assay that uses human iPS-derived endothelial cells (iPSC). Measurements were taken 72 hours after chemical dosing in a 96-well plate.VALA_TUBIPS_Antagonist_TubuleLength is the one of two assay components measured from the VALA_TUBIPS_Antagonist assay. It is designed to make measurements of tubulogenesis, a form of morphology reporter, as detected with fluorescence intensity signals by HCS Fluorescent Imaging technology. This VALA_TUBIPS_Antagonist assay was designed to detect chemical suppression of tubulogenesis, i.e. antagonism.Data from the assay component VALA_TUBIPS_Antagonist_TubuleLength was analyzed at the endpoint, VALA_TUBIPS_Antagonist_TubuleLength, in the positive analysis fitting direction relative to DMSO as the negative control and baseline of activity. Using a type of morphology reporter, loss-of-signal activity can be used to understand developmental effects. To generalize the intended target to other relatable targets, this assay endpoint is annotated to the neurodevelopment intended target family, where the subfamily is tubulogenesis.
(§1) […]

A short description of assay [6]: VALA_MIGHUV2_CellCount: Viability Assessment in the VALA Sciences human Umbilical Vein Endothelial Cell Migration (MIGHUV) Assay, Area of Scratch Wound after Recovery (AID 2284314; active = hit-call score of the fitted dose curve at least 0.9, where 1 is the maximum). The essentials: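 Viability read-out: Hoechst-stained nuclei counted by fluorescence imaging after a 24 h recovery period in fixed, scratched HUVEC plates. Compound was dosed within 30 min of scratching at six concentrations (triplicate); DMSO at 0.1 % served as baseline.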

The nature of assay [7]: VALA_MIGHUV2_WoundArea: VALA Sciences human Umbilical Vein Endothelial Cell Migration (MIGHUV) Assay, Area of Scratch Wound after Recovery (AID 2284316; active = hit-call score of the fitted dose curve at least 0.9, where 1 is the maximum). A digest of the protocol:
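Wound-area endpoint read by fluorescence imaging of Hoechst-stained nuclei after a 24 h recovery period following scratch of HUVEC monolayers (9000 cells/well). Chemicals dosed within 30 min post-scratch, triplicate 6-point series, 0.1% DMSO vehicle; Cytochalasin D positive control.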

Assay [8] concerns IYD (gene 389434). As to the kind of experiment: CCTE_GLTED_hIYD: CCTE's human Iodotyrosine Deiodinase (xIYD) Inhibition Assay, Great Lakes Toxicology and Ecology Division (GLTED) Lab (AID 2284317; active = hit-call score of the fitted dose curve at least 0.9, where 1 is the maximum;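 note: cell-free human IYD enzyme made in baculovirus insect cells; iodide freed from monoiodotyrosine measured by cerium arsenite color change at 420 nm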). A digest of the protocol:
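In the IYD assay, iodide released from MIT by insect-cell-expressed human enzyme was quantified after 3 h via Sandell-Kolthoff rate at 420 nm, with plate-wise normalization to MNT and solvent controls.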

The nature of assay [9]: VALA_TUBHUV_Antagonist_TubuleLength: VALA Sciences human Umbilical Vein Endothelial Tubule Formation (TUBHUV) Antagonism Assay (AID 2284325; active = hit-call score of the fitted dose curve at least 0.9, where 1 is the maximum). Here is the method:
VALA_TUBHUV_Antagonist is a cell-based, multiplexed assay that uses human umbilical vein endothelial cells (HUVEC). Measurements were taken 72 hours after chemical dosing in a 96-well plate.VALA_TUBHUV_Antagonist_TubuleLength is the one of two assay components measured from the VALA_TUBHUV_Antagonist assay. It is designed to make measurements of tubulogenesis, a form of morphology reporter, as detected with fluorescence intensity signals by HCS Fluorescent Imaging technology. This VALA_TUBHUV_Antagonist assay was designed to detect chemical suppression of tubulogenesis, i.e. antagonism.Data from the assay component VALA_TUBHUV_Antagonist_TubuleLength was analyzed at the endpoint, VALA_TUBHUV_Antagonist_TubuleLength, in the positive analysis fitting direction relative to DMSO as the negative control and baseline of activity. Using a type of morphology reporter, loss-of-signal activity can be used to understand developmental effects. To generalize the intended target to other relatable targets, this assay endpoint is annotated to the neurodevelopment intended target family, where the subfamily is tubulogenesis.
as §1

The nature of assay [10]: VALA_MIGHUV1_ScratchOnly_CellCount: Viability Assessment in the VALA Sciences human Umbilical Vein Endothelial Cell Migration (MIGHUV) Assay, Scratch Wound Inhibited Recovery (AID 2284327; active = hit-call score of the fitted dose curve at least 0.9, where 1 is the maximum). Here is the method: VALA_MIGHUV1_ScratchOnly is a cell-based, multiplexed assay that uses umbilical vein-derived endothelial cells (HUVEC). Measurements were taken 24 hours after chemical dosing in a 96-well plate.VALA_MIGHUV1_ScratchOnly_CellCount is the one of two assay components measured from the VALA_MIGHUV1_ScratchOnly assay. It is designed to make measurements of viability, a form of viability reporter, as detected with fluorescence intensity signals by HCS Fluorescent Imaging technology. Data from the assay component VALA_MIGHUV1_ScratchOnly_CellCount was analyzed at the endpoint, VALA_MIGHUV1_ScratchOnly_CellCount, in the positive analysis fitting direction relative to DMSO as the negative control and baseline of activity. Using a type of viability reporter, loss-of-signal activity can be used to understand viability. To generalize the intended target to other relatable targets, this assay endpoint is annotated to the cell cycle intended target family, where the subfamily is cell count.
Cells were seeded on 384-well microplates (day-0) at a density of 9000 cells per well for detection of wound area recovery or 4000 cells per well for detection of beta-catenin (CTNB) immunoreactivity and incubated in Endothelial Cell Growth Medium (CAI, San Diego; catalog 211-500). After 24 hours of culture, the HUVEC plates were scratched using a custom scratch head with the Bravo liquid handling system. […]

On to `CCCCCCCCCCC`, for which the result in assay [1], in [2] and in assay [3] was inactive.

Regarding `COc1ccc(C)cc1N`, the molecule was called inactive in assay [1], in [2] and in assay [3].

Turning to `C[Si]1(C)O[Si](C)(C)O[Si](C)(C)O[Si](C)(C)O1`, in assay [4], the call was inactive.

Regarding `C1CCC(SSC2CCCCC2)CC1`, the outcome in assay [1], in [2] and in [3] was inactive.

`OC[C@@H](O)[C@@H](O)[C@H](O)[C@H](O)CO`: the outcome in assay [5], in assay [6], in assay [7], in assay [1], in [2] and in assay [3] was inactive.

On to `CCCCC(CC)COC(=O)CC(C(=O)OCC(CC)CCCC)S(=O)(=O)O` (stereo not drawn), for which the result in assay [5] and in assay [7] was inactive. The AC50 in assay [6] is 50 µM (active); in assay [8], 41.5 µM (active); in [1], 62.2 µM (active); in assay [3], 75.3 µM (active); in [9], 73 µM (active); in [10], 78.2 µM (active).

For the molecule `COC(=O)c1ccc(O)cc1`, the outcome in assay [5] and in assay [9] was inactive.

As to `COc1cc(-c2nc(NC(=O)c3cc4cc(C)cc(C)c4n3CC(=O)O)sc2CCC2CCCCC2)c(OC)cc1Cl`, the outcome in assay [1] and in assay [2] was inactive. For the same molecule, in assay [3], the AC50 is 26.3 µM (active).

Take `Oc1ccc2ccccc2c1N=Nc1ccccc1`: the call in assay [6], in assay [7], in [1], in assay [2], in assay [3] and in assay [10] was inactive.

In the case of `CCCc1cc(=O)[nH]c(=S)[nH]1`, the outcome in [5] and in [9] was inactive.

`Cc1cc(NC(=O)C(=O)O)cc(C)c1Oc1ccc(O)c2c1CCC2`: the outcome in assay [5] was inactive.

As for `O=c1c(O)c(-c2ccc(O)c(O)c2)oc2cc(O)cc(O)c12`, the molecule was called inactive in assay [5] and in [3]. Moreover, the results for the AC50 in [1] and in assay [2] were 26.7 µM (active) and 23.3 µM (active), respectively.

As for `COc1cc(S(=O)(=O)O)c(C)cc1N=Nc1c(O)ccc2cc(S(=O)(=O)O)ccc12`, the results for the AC50 in assay [8], in [1] and in assay [3] were 154 µM (active), 24.8 µM (active) and 60.2 µM (active), respectively. Besides, the molecule was classed as inactive in assay [2].

`CC=Cc1ccc(O)c(OC)c1`: the outcome in assay [1], in assay [2] and in assay [3] was inactive.

For `CC(=O)Oc1ccccc1C(=O)O`, in assay [4], the call was inactive.

With `CCCCOC(=O)CCCCCCCCC(=O)OCCCC`, the result in [1], in assay [2] and in assay [3] was inactive.
